High-throughput results deposited in PubChem BioAssay by National Center for Advancing Translational Sciences (NCATS).
An excerpt weighted towards active compounds, which were near 7.3% of everything screened.
SMN2 splice up: enhancers of SMN2 splice variant expression | HEK293 SMN2-luciferase splicing reporter, luminescence, 30-36 h | Potency, µM (series often up to 46.1 µM), for inactives: top-dose activity change, positive = activation, most hits filed as activators | actives 2.8% (n = 210,000) | AID 1458; also: % of control where 0% means no effect; nearly all actives have a fitted effect of over 55% in size
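HEK293 cells carry an SMN2 minigene-luciferase reporter in which exon 7 inclusion puts luciferase in frame. Cells were seeded at 2000 cells/well, attached for 10-12 hours, then exposed to compounds for 30-36 hours at 37C before ONE-Glo luminescence.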
FLuc counter: counter-screen for miR-21 project: firefly luciferase inhibitors or activators | P08659 | purified FLuc, Km substrates, luminescence inhibition | Potency, µM (series often up to 57.5 µM), for inactives: at the top dose activity change, negative = inhibition, usual class: inhibitors | actives 6.9% (n = 360,000) | AID 588342;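 also: plate controls were vehicle for no effect and reference inhibitor for full effect; nearly all actives have a fitted effect of over 55% in size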
Target sequence (P08659 whole entry, looked up): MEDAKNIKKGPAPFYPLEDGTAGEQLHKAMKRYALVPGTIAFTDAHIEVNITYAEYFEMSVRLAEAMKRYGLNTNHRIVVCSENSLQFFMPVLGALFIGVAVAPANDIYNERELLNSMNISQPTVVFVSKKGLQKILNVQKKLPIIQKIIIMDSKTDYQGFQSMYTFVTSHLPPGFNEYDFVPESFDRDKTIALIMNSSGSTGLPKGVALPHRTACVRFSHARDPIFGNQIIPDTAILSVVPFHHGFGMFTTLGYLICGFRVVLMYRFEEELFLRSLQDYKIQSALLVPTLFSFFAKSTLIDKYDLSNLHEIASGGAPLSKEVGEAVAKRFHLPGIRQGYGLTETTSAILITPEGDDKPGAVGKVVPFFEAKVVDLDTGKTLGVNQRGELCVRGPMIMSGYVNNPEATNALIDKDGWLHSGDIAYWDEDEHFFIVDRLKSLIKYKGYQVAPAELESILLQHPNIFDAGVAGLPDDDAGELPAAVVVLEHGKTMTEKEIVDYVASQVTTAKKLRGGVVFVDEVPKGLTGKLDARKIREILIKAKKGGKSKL
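Purified P. pyralis luciferase, 10 nM final, with Km-level 10 uM D-luciferin and 10 uM ATP in 50 mM Tris acetate pH 7.5, 10 mM Mg acetate, 0.01% Tween-20, 0.05% BSA; 6-point qHTS titration about 60 µM downward; luminescence read.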
ELG1 genotoxic: induces genotoxicity in HEK293T cells with luciferase-tagged ELG1. actives 1.3% (n = 330,000). Potency, µM (series often up to 46 µM), for inactives: at the highest dose activity change, positive = activation, most hits filed as activators. AID 504466. HEK293T ELG1-luciferase reporter, luminescence, 16 h; also: % of control where 0% means no effect; nearly all actives have a fitted effect of over 60% in size
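HEK293T cells expressing luciferase-tagged ELG1 were exposed to compound or DMSO vehicle for 16 hr at 37 °C and 5% CO2. Luciferase activity was then measured with ONE-Glo after 30 min at room temperature.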
Rab9 promoter act: activates the Rab9 promoter | Huh7 Rab9 promoter-luciferase reporter, luminescence, 24 h | Potency, µM (highest dose often 9.22 µM), without a hit: at the top dose activation, negative = inhibition, hits mostly activators | actives 2.8% (n = 320,000) | AID 485297; also: % of control where 0% means no effect; nearly all actives have a fitted effect of over 60% in size
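Cell-based reporter: Huh7 stable for Rab9 promoter-driven luciferase, plated in reduced-serum medium with 10% FBS at 1500 cells/well, compound-treated 24 h at 37 °C, luminescence read after 10 min reagent.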
NPC1 promoter act: NPC1 promoter activation; Huh7 NPC1 promoter luciferase reporter, 24 h; Potency, µM (top dose mostly 9.22 µM), for the others: top-dose activation, usual class: activators; actives 2.4% (n = 320,000); also: % of control where 0% means no effect; nearly all actives have a fitted effect of over 60% in size
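Stable NPC1-promoter luciferase Huh7 line; cpd (DMSO) 24 h, 37 °C, 5% CO2; Amplite luciferase reagent 10 min RT; luminescence readout. qHTS format.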
KinaseGlo FLuc: counter-screen: inhibitors of Kinase-Glo firefly luciferase; AID 1379; actives 0.28% (n = 200,000); Q27757; Kinase-Glo luciferase, ATP luminescence, 8 min; Potency, µM (series often up to 38.3 µM), for inactives: at the top dose activity change, negative = inhibition, most hits filed as inhibitors; also: % is scaled to controls: 0 for no effect and ±100 for the full control effect; nearly all actives have a fitted effect of over 60% in size
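Substrate mix (final 50 mM imidazole pH 7.2, 50 mM KCl, 7 mM MgCl2, 10 uM ATP, 0.01% Tween 20, 0.05% BSA) plus pin-tool compound, then Kinase-Glo detection mix; 8 min ambient, luminescence read.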
An asterisk follows results filed as active; ? = inconclusive; nt = not tested or not shown; [ ] = remark or other dose. Calls follow the shape of the dose curve; as a rule, active = well fitted curve in the direction sought with a large enough effect; inconclusive = small, poorly fitted or top-dose-only effect, or another doubt; inactive = no such curve, though single readings can be large; an effect the other way counts as inactive or inconclusive. Potency is read from the fitted curve at half-maximal effect.

SMILES | SMN2 splice up | FLuc counter | ELG1 genotoxic | Rab9 promoter act | NPC1 promoter act | KinaseGlo FLuc
O=C(Nc1cc(Cl)ccc1N1CCOCC1)c1ccc(Br)o1 | nt | 0.85µM* | 1.2µM* | 0.56µM* | 3.2µM* | nt
C=C1C2(C(=O)Nc3ccc(SC(F)F)cc3)CCC(C2)C1(C)C (stereo not given) | -33% | -3% | -1% | -6% | 1% | 0%
CC(C)(C)NC(=O)COC(=O)C1c2ccccc2Oc2ccccc21 | nt | 0% | 2% | -4% | -3% | nt
COc1cccc(NC(=O)CCc2c(C)nn(-c3ccc(N4CCOCC4)nn3)c2C)c1 | nt | ? | 5% | 15% | 6% | nt
Cc1cc(-c2ccc(Cl)cc2)n2nc(N)nc2n1 | nt | 3%[2.3 µM] | ? | 2% | -3% | 4%
COc1cc(CC(=O)Nc2ccc(S(=O)(=O)Nc3ncccn3)cc2)cc(OC)c1OC | -12% | 0% | 3% | 1% | -1% | -1%
Clc1cccc(Nc2ncnc3c2cnn3-c2ccccc2)c1 | 2% | 27µM* | ? | 17% | 25% | 3%
O=C(Nc1nc2ccccc2s1)c1ccccc1[N+](=O)[O-] | nt | 17µM* | ? | ? | ? | nt
COc1ccc(NC(=O)c2c(NC(=O)c3ccc(Br)cc3)sc3c2CCCC3)cc1 | 8% | ? | nt | nt | nt | nt
Cc1cccc(-c2nnc(SCC(=O)N3CCCC3)o2)c1 | nt | 27µM* | ? | 4µM* | 3.5µM* | nt
COc1cccc(Nc2ncnc3sccc23)c1 | nt | 17µM* | 15% | ? | ? | nt
C/C(=N\NS(=O)(=O)c1ccc(C)c([N+](=O)[O-])c1)c1ccc2c(c1)OCO2 | nt | 11µM* | 0% | -10% | 2% | nt
CN(C)c1ccc(-c2nc(N3CCNCC3)c3ccccc3n2)cc1 | 11µM* | nt | nt | nt | nt | -12%
C/C(=N/N=C/c1ccc(N(C)C)cc1)c1ccccc1 | 0.5µM* | 0.17µM* | 0.37µM* | 0.11µM* | 0.28µM* | 8.9µM*
CCCS(=O)(=O)Nc1cc(-c2cn3cccc(C)c3n2)ccc1C | 29% | 12µM* | nt | nt | nt | nt
CC(C)CN1CCC(=O)N(CCSc2ccccc2)CC1 | nt | 24µM* | ? | 1.6µM* | 1.6µM* | nt
CCOc1ccccc1NC(=O)COc1ccc(S(=O)(=O)NC2CCCCC2)cc1 | 20% | 8.5µM* | nt | nt | nt | nt
Cc1cc2nc(/C=C/c3nc4cc(C)c(C)cc4[nH]3)[nH]c2cc1C | nt | ? | 0% | 6% | -3% | nt
Cc1oc(C(=O)Nc2ccc(O)cc2)cc1COc1ccccc1 | ? | ? | ? | -9% | 0% | 2%
CCn1nnnc1SCC(=O)N1N=C(c2cccs2)CC1c1cccs1 (stereo not given) | nt | -20% | 4% | 5% | 0% | nt
Clc1ccccc1Cc1noc(CN2CCSCC2)n1 | -2% | -3% | 3% | -4% | 0% | -3%
O=C(NCC1CCCO1)C1CC1(c1ccccc1)c1ccccc1 (stereo not given) | -5% | 3% | 1% | 1% | 0% | 1%
CC(CCC(=O)O)C1CCC2C3C(O)C[C@@H]4CC(O)CC[C@@]4(C)C3CC(O)[C@]12C (stereo not given in full) | 4% | nt | nt | nt | nt | 3%
CCN1C(=O)c2cccc3c(S(=O)(=O)Nc4ccccn4)ccc1c23 | ? | 0% | 21µM* | -3% | -5% | 2%
CCn1c(SCC(=O)Nc2ccc3c(c2)OCO3)nnc1C1CC1 | nt | -12% | -1% | -4% | -5% | nt
SMILES | SMN2 splice up | FLuc counter | ELG1 genotoxic | Rab9 promoter act | NPC1 promoter act | KinaseGlo FLuc
CCOC(=O)c1sc(NC(=O)c2ccco2)nc1C | 8% | 11µM* | ? | ? | 28% | -26%
Clc1ccc(OCc2cc(-c3ccccc3)no2)c(Cl)c1 | 0.5µM* | 0.38µM* | ? | 0.63µM* | 0.5µM* | -7%
O=C(NCC1CCCO1)C(c1ccncc1)N(Cc1cccs1)C(=O)CN1C(=O)c2ccccc2S1(=O)=O (stereo not given) | nt | 13µM* | 10% | -4% | -3% | -4%
C=CCNc1ncnc2c1[nH]c1ccc(Cl)cc12 | -80% | 12µM* | ? | 30% | 5% | -3%
O=C(CSc1nnc(NC(=O)c2c(F)cccc2F)s1)NCc1ccccc1 | nt | -14% | 6% | -2% | -2% | nt
COc1ccc(C(=O)Nc2cc(S(=O)(=O)N3CCCCC3)ccc2OC)cc1 | nt | 0% | -1% | 3% | 0% | nt
Cc1cc(NC(=O)CN2C(=O)/C(=C/c3ccccc3F)SC2=S)no1 | nt | -1% | -7% | 0% | 5% | nt
O=C(CSc1ccccc1C(=O)O)Nc1ccc2c(c1)OCO2 | nt | ? | 0% | -5% | -2% | nt
CCOC(=O)c1ccc(NC(=O)c2sc3ccccc3c2Cl)cc1 | 7% | 3% | nt | nt | nt | nt
Cc1ccc(C(=O)NC2CCS(=O)(=O)C2)cc1S(=O)(=O)N1CCCC1 (stereo not given) | nt | 2% | 7% | 3%[1.84 µM] | -1% | nt
CC(C)CC(C(=O)Nc1oc(-c2ccco2)c(-c2ccco2)c1C#N)N1C(=O)c2ccccc2C1=O (stereo not given) | 13% | 0% | -2% | -1% | -2% | 1%
CCSc1nnc2c(Cl)cc(Cl)cn12 | 10% | 2% | 5% | -9% | -5% | -1%
COc1ccc(C2=NC(c3ccccc3)=Nc3ccc(C)cc3N2)cc1 | 12% | ? | nt | nt | nt | nt
COC(=O)C(Cc1ccc(O)cc1)NC(=O)c1ccc2c(c1)OCCO2 (stereo not given) | nt | 1.3µM* | ? | 6% | 8% | nt
Cc1ccc(C)c(N2CCN(C(=O)CCC(=O)Nc3ccc4nc(N5CCCCC5)cc(C)c4c3)CC2)c1 | 10% | ? | nt | nt | nt | nt
Cc1ccc(C(=O)C=CNNC(=O)c2ccccc2)cc1 | nt | 24µM* | -1% | 9% | 12% | nt
CSc1ccc(CN(C)C(=O)CNC(=O)c2sc3ccccc3c2Cl)cc1 | nt | ? | -6% | 7% | 2% | nt
Cc1ccc(NC2=CC(=O)C(=O)c3ccccc32)cc1 | ? | 11µM* | -16% | 0% | 8% | -17%
COc1ccc(C(=O)/C=C/c2ccc(OC)c(COc3ccc(F)cc3)c2)cc1 | nt | 5.4µM* | -3% | 19% | 2% | nt
Cc1cccn2cc(-c3ccccc3)nc12 | 11µM* | 3µM* | ? | 1.8µM* | 1.6µM* | -22%
CC(=O)Nc1ccc(N=Cc2c(O)ccc3ccccc23)cc1 | nt | ? | 0% | 14% | 1% | nt
CN(C)c1ccc(/C=C/C=C2/SC(=S)N(c3ccccc3)C2=O)cc1 | -65% | 4.8µM* | 14% | ? | ? | ?
COc1ccccc1CNc1nc(-c2cc(C)n(C)c2C)cs1 | -8% | -11% | -6% | -4% | -4% | -9%
COc1ccc(C(=O)Nc2ccc(-c3nc4cc(C)ccc4o3)c(O)c2)cc1 | 1% | -3% | nt | nt | nt | nt
N/C(=N\OC(=O)CCC1CCCC1)c1ccncc1 | 3% | 13µM* | 9% | 2%[1.84 µM] | -4% | 0%
